27 compounds from PubChem BioAssay (EPA / NIEHS) can be followed below.

Values joined by “and” are separate entries in the source; they are usually repeats but may differ in a detail not shown here. Equal entries are not always repeated. Active and inactive are the calls of the source. The calls were made as follows: active = hit-call score of the fitted dose curve at least 0.9, where 1 is the maximum; inactive = score below 0.9.

Read-out in the assay: Monokine induced gamma interferon (MIG), CXCL9 (gene 4283)
Nature of the assay: BSK_BE3C_MIG: BioMAP Diversity Plus: BE3C Assay for Monokine induced gamma interferon (MIG) Biomarker Activity (AID 2283035). The note with it: primary human bronchial epithelial cells; actives raise or lower the signal. How it is done:
BSK_BE3C is a cell-based, multiplexed-readout assay that uses bronchial epithelial cell, a human lung primary cell, with measurements taken at 24 hours after chemical dosing in a 96-well plate.BSK_BE3C_MIG is an assay component measured in the BSK_BE3C assay. It measures MIG antibody related to regulation of gene expression using ELISA technology.Data from the assay component BSK_BE3C_MIG was analyzed into 1 assay endpoint. This assay endpoint, BSK_BE3C_MIG, was analyzed with bidirectional fitting relative to DMSO as the negative control and baseline of activity. Using a type of binding reporter, gain or loss-of-signal activity can be used to understand changes in the signaling as they relate to the gene CXCL9. Furthermore, this assay endpoint can be referred to as a primary readout, because this assay has produced multiple assay endpoints where this one serves a signaling function. To generalize the intended target to other relatable targets, this assay endpoint is annotated to the cytokine intended target family, where the subfamily is chemotactic factor.
The levels of cell surface (or secreted, indicated by the prefix "s") biomarker endpoints were measured by ELISA. Overt cytotoxicity to cells in confluent adherent cultures (all systems other than the BT system) was assessed by measuring total protein levels using sulforhodamine B (SRB) staining in parallel cultures at the time of biomarker measurements, indicated as SRB endpoints. For proliferation assays for adherent cell types, individual cell types are cultured at sub-confluence and relative cell numbers quantified by SRB staining at time points optimized for each system (48 h: 3C and CASM3C systems; 72 h: BT and HDF3CGF systems; 96 h: SAg system). SRB was performed by staining cells with 0.1% SRB after fixation with 10% TCA and reading wells at 560 nm.Viability and proliferation of PBMC (T cells) was quantified by Alamar Blue reduction for the SAg and BT systems. For PBMC viability (referred to as PBMC Cytotoxicity within the assay endpoint names), cells were plated (75,000/well in a 96-well plate) and then chemical samples added for 1 h before addition of activators, SEB and TSST-1 (20 ng/mL final concentration each). Cells were incubated for 90 h. Then, Alamar Blue (20 uL/well) (Invitrogen, Cat DAL1100) was added for 6 h, and the plates were read with a fluorescence microplate reader at 546/580 nm (excitation/emission). For PBMC proliferation, cells were plated and activated as above but incubated for only 16 h prior to addition of Alamar Blue. Plates were read after 6 h.
Take `COC(=O)/C=C\C(=O)OC`: the result was inactive.
Still for that read-out and setting: as for `CCC[Si](OC(C)=O)(OC(C)=O)OC(C)=O`, the entry is “inactive”.
As usually defined, the AC50 is the concentration giving half of the maximal activity seen. `CC(C)CC(=O)CC(C)CC(C)C` (configuration not stated): the AC50 is 34.6 µM (active).
Regarding `COc1cc(CNC(=O)CCCC/C=C/C(C)C)ccc1O`, the outcome was inactive.
Consider `Cc1cc(-n2nc3ccc(Cl)cc3n2)c(O)c(C(C)(C)C)c1`, for which the result was inactive.
Same read-out and setting: in the case of `O=C(C(=O)c1ccccc1)c1ccccc1` it was “inactive”; in that of `CCCCCCC(O)CCCCCCCCCCC(=O)OC` (configuration not stated), “inactive”.
`COc1ccc(C(=O)c2ccccc2O)c(O)c1`: the result was inactive.
Consider `O=[N+]([O-])c1cc(S(=O)(=O)Nc2ccccc2)ccc1Nc1ccccc1`, for which the AC50 is 31 µM (active) and 34.2 µM (active).
In the case of `COc1ccccc1Oc1c(NS(=O)(=O)c2ccc(C(C)(C)C)cc2)nc(-c2ncccn2)nc1OCCO`, the outcome was inactive.
For the compound `CC[N+](CC)(CC(=O)Nc1c(C)cccc1C)Cc1ccccc1` (tested in a mixture with another compound), the outcome was inactive.
As for `OC(C(F)(F)F)(C(F)(F)F)C(O)(C(F)(F)F)C(F)(F)F`, the AC50 was 54.8 µM (active) and 54.6 µM (active).
With `C1CN(CCOCCN2CCOCC2)CCO1`, the result was inactive.
Regarding `Cc1cccnc1`, the result was inactive.
In the case of `CCC(C)=NO`, the outcome was inactive.
As for `CC(C)C1OCCN1CCOC(=O)NCCCCCCNC(=O)OCCN1CCOC1C(C)C` (configuration not stated), the outcome was inactive.
Turning to `CCCCCCCCCCC1CO1` (configuration not stated), the outcome was inactive.
As for `Oc1cccc2ccccc12`, the outcome was inactive.
As for `CN(C)c1ccc(C(c2ccccc2)c2ccc(N(C)C)cc2)cc1`, the result was inactive.
For the compound `CN(C)Cc1cc(C(C)(C)C)c(O)c(C(C)(C)C)c1`, the result was inactive.
On to `CCCCCCCCCCCCCCCCCC[N+](C)(C)C`, for which the AC50 is 3.82 µM (active).
For the compound `CC[N+](CC)(CC(=O)Nc1c(C)cccc1C)Cc1ccccc1`, the result was inactive.
Take `Sc1nc2ccccc2s1`: the outcome was inactive.
As to `CCCCC(CC)COC(=O)C=Cc1ccc(OC)cc1` (configuration not stated), the result was inactive.
`Cc1c(C(N)=O)cc([N+](=O)[O-])cc1[N+](=O)[O-]`: the outcome was inactive.
`CN(C)CCC(c1ccc(Cl)cc1)c1ccccn1` (configuration not stated): the outcome was inactive.
On to `CCCCCCCCCC/C=C/C1CC(=O)OC1=O` (configuration not stated), for which the result was inactive.
